The text below walks through data of PubChem BioAssay (Tox21).

SMILES strings stand for the structures. Results filed as inconclusive are left out. Entries that show only a call come without a potency. Calls of active or inactive are those of the source. Calls follow the shape of the dose curve; as a rule, active = well fitted cell-killing curve with a large enough effect in the repeat runs; inconclusive = weak or mixed curves, or effect the other way; inactive = no such curve, though single readings can be large or run the other way.

This experiment can be described thus: qHTS assay to identify small molecule antagonists of the vitamin D receptor (VDR) signaling pathway - cell viability counter screen (AID 743225). Also: nearly all actives have a fitted effect of over 50% in size. To be noted: VDR-bla HEK293T viability, CellTiter-Glo luminescence, 16 h; series mostly up to 61 µM. The procedure, abridged: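 In this counter screen, VDR-bla HEK 293T cells receive test compound plus 3 nM final calcitriol for 16 h at 37C. Room-temperature steps of 2 h with the beta-lactamase substrate, then 30 min with CellTiter-Glo, precede the luminescence read.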
Background: Quantitative high-throughput screening tests each substance at several concentrations.
As to `CC[C@H](NC(=O)c1cc(F)ccc1NS(=O)(=O)c1cccc2cccnc12)c1ccccc1`, the Potency entry was “inactive”.
For `Nc1ccc(Cl)cc1[N+](=O)[O-]`, the Potency result was “inactive”.
For `Brc1cc(-c2ccc(Br)c(Br)c2Br)cc(Br)c1Br` the value was “inactive”; for `O=C(O)C(Cc1cc(I)c(O)c(I)c1)c1ccccc1` (stereo unspecified), “inactive”.
Regarding `CC(C)(C)C(=O)C(Oc1ccc(Cl)cc1)n1ccnc1` (stereo unspecified), the Potency entry is “inactive”.
Turning to `C=CCOC(=O)/C=C\C(=O)OCC=C`, the Potency entry is “inactive”.
The same measure for `NC(=O)N(O)[C@@H]1C=C[C@H](Oc2cccc(Oc3ccc(F)cc3)c2)C1`: “inactive”.
On to `CCC(C(=O)OCCN(CC)CC)c1ccccc1` (stereo unspecified), for which the Potency entry was “inactive”.
For `COC(=O)c1cc(S(N)(=O)=O)ccc1OC`, the Potency result is “inactive”.
For `COc1ccc(CCC(=O)c2c(O)cc(O[C@@H]3O[C@H](CO)[C@@H](O)[C@H](O)[C@H]3O[C@@H]3O[C@@H](C)[C@H](O)[C@@H](O)[C@H]3O)cc2O)cc1O`, the Potency result is “inactive”.
As for `O=C(O)Cc1ccc(-c2ccccc2)cc1`, the Potency result was “inactive”.
For the compound `CC(CCO)CCc1ccccc1` (stereo unspecified), the Potency result is “inactive”.
For the compound `COC(=O)c1cc(Cl)ccc1NS(=O)(=O)C(F)(F)F`, the Potency entry was “inactive”.
The same measure for `O=C(C(=O)c1ccccc1)c1ccccc1`: “inactive”.
With `Cc1oncc1C(=O)Nc1ccc(C(F)(F)F)cc1`, the Potency entry is “inactive”.
Regarding `N#C/C(=C1\SCC(c2ccccc2Cl)S1)n1ccnc1` (stereo unspecified), the Potency entry is “inactive”.
